The results in this text go back to PubChem BioAssay (Tox21).

Experiment [1] is described as follows: Nuclear factor erythroid 2-related factor 2/antioxidant responsive element (Nrf2/ARE) small molecule agonists: qHTS cell viability counter screen in human keratinocytes (AID 1919968; active means well fitted curve in the direction sought with a large enough effect in the repeat runs; an effect the other way counts as inactive or inconclusive; further: nearly all actives have a fitted effect of over 55% in size; further: potency means the concentration at half of the fitted maximal effect). The method, boiled down: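 After a 5 h attachment period, ARE-reporter keratinocytes were dosed with compounds in DMSO and then cultured 23 h at 37 C. Cell viability came from CellTiter-Fluor signal read after a further 1 h.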
For orientation: In qHTS, concentration-response curves come from the screen itself.

The nature of experiment [2]: Nuclear factor erythroid 2-related factor 2/antioxidant responsive element (Nrf2/ARE) small molecule agonists: luciferase reporter gene qHTS assay in human keratinocytes (AID 1919969). Further: nearly all actives have a fitted effect of over 35% in size. Further: potency means the concentration at half of the fitted maximal effect. In general terms: A reporter such as luciferase makes a cellular process visible.
Experiment [3] addresses Gonadotropin-releasing hormone receptor (Homo sapiens) (UniProt P30968). In words: Human gonadotropin-releasing hormone receptor (GnRHR) small molecule agonists, calcium flux assay in GnRHR-HEK293 cells (AID 1920063). Further: nearly all actives have a fitted effect of over 35% in size. The procedure, abridged:
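We seeded human GnRHR-expressing HEK293 cells for 18 hours, loaded them with calcium dye for an hour at 37 C, added test compounds, and recorded fluorescence intensity kinetically for three minutes.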
A general note: A change in cytosolic calcium serves as a functional read-out for many receptors and channels.

The target of experiment [4] is KiSS-1 receptor (Homo sapiens) (UniProt Q969F8). In words: Human kisspeptin (KISS1R) small molecule agonists, calcium flux assay in KISS1R-HEK293 cells (AID 1920064; active means well fitted curve in the direction sought with a large enough effect in the repeat runs; an effect the other way counts as inactive or inconclusive). The method, boiled down:
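Kinetic calcium assay, 1 s sampling over 3 min at Ex/Em 480/540, in HEK293 cells engineered with human KISS1R; compounds delivered in DMSO after 1 h dye loading.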

Experiment [5] is described as follows: G protein-coupled receptor (GPCR) small molecule agonists, calcium flux assay: HEK293 wild type cell line counter screen (AID 1920065). The method, boiled down: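 Calcium-sensitive dye, loaded 1 h at 37 C into cells cultured 18 h, reports compound-evoked calcium release as fluorescence (Ex/Em 480/540), measured over 3 min. Agonist mode; 15-point titrations, triplicate.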

A short description of experiment [6]: p53 small molecule agonists, cell-based qHTS assay with human liver microsomes (AID 1963577). The method, boiled down:
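p53RE-bla cells, 4,000/well, compound added after 5 h, with human liver microsomes 0.5 mg/mL and NADPH 0.5 mg/mL final; 16 h at 37 C, then LiveBLAzer 2 h RT, fluorescence.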

The nature of experiment [7]: p53 small molecule agonists, cell-based qHTS assay with rat liver microsomes (AID 1963578). The procedure, abridged:
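p53RE-bla cells, 4,000/well, pre-incubated 5 h, then given compounds plus rat liver microsomes (0.5 mg/mL final) and NADPH (0.5 mg/mL final). Incubation 16 h at 37 C; beta-lactamase reporter read by LiveBLAzer fluorescence after 2 h at room temperature.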

Experiment [8] can be described thus: p53 small molecule agonists, cell-based qHTS assay with human liver microsomes: qHTS cell viability counter screen (AID 1963579). Further: nearly all actives have a fitted effect of over 45% in size. Further: potency means the concentration at half of the fitted maximal effect. The procedure, abridged:
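p53RE-bla cells, 4,000/well, dosed 5 hours after plating, with human liver microsomes (0.5 mg/mL final) plus NADPH (0.5 mg/mL final), 16 hours at 37 C. Viability read as CellTiter-Glo luminescence after 30 min at room temperature.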

The nature of experiment [9]: p53 small molecule agonists, cell-based qHTS assay with rat liver microsomes: qHTS cell viability counter screen (AID 1963580). Further: nearly all actives have a fitted effect of over 45% in size. The procedure, abridged: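 HCT-116 p53RE-bla, 4,000 cells/well, 5 h pre-incubation; cpd + rat liver microsomes 0.5 mg/mL + NADPH 0.5 mg/mL (final); 16 h, 37 C; CellTiter-Glo, 30 min RT; luminescence.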
Experiment [10] in a line: p53 small molecule agonists, cell-based qHTS assay: qHTS cell viability counter screen (AID 1963581). Further: nearly all actives have a fitted effect of over 45% in size. The method, boiled down:
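Following 5 h attachment, HCT-116 p53RE-bla cells took up compound for 16 h at 37 C; the reporter was read with B/G FRET substrate (2 h RT), and viability then via CellTiter-Glo ATP luminescence.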

Experiment [11] is described as follows: p53 small molecule agonists, cell-based qHTS assay (AID 1963582; active means well fitted activation curve with a large enough effect in the signal ratio in the repeat runs, not every such curve was filed as active; the % refers to the signal ratio). The method, boiled down: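 In this cell-based concentration-response screen, a p53 response element drives beta-lactamase; cells received DMSO-borne compounds after 5 h culture and were incubated a further 16 h before FRET substrate development.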
Experiment [12] addresses 5-hydroxytryptamine receptor 2A (Homo sapiens) (UniProt P28223). The experiment is described as follows: 5-hydroxytryptamine receptor 2A (HTR2A) small molecule antagonists, cell-based qHTS assay (AID 1963586). Further: nearly all actives have a fitted effect of over 45% in size. The method, boiled down: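 Antagonist-mode intracellular calcium assay: DOI (4 nM) added after 5 min compound pre-incubation at room temperature to dye-loaded HTR2A-CHO cells. Fluorescence followed for 3 min, sampled every second.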

For experiment [13] the target is unchanged. The experiment is described as follows: 5-hydroxytryptamine receptor 2A (HTR2A) small molecule agonists, cell-based qHTS assay (AID 1963587). Further: nearly all actives have a fitted effect of over 30% in size. The procedure, abridged: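 Kinetic calcium-flux fluorescence (2 min, 1 sec intervals) after compound addition in agonist mode. HTR2A-CHO cells were cultured 18 h, then dye-loaded 1 h at 37 C.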
The target in experiment [14] is Muscarinic acetylcholine receptor M1 (Homo sapiens) (UniProt P11229). In words: Cholinergic receptor muscarinic 1 (CHRM1) small molecule antagonists, cell-based qHTS assay (AID 1963588). Further: nearly all actives have a fitted effect of over 40% in size. The procedure, abridged:
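CHRM1-CHO calcium-flux assay, antagonist mode. Cells were seeded 18 h, dye-loaded 1 h at 37 C and given compound for 5 min at RT, then acetylcholine was added at 50nM. FDSS fluorescence was read 3 min; 15 concentrations, three runs.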

For experiment [15] the target is unchanged. In words: Cholinergic receptor muscarinic 1 (CHRM1) small molecule agonists, cell-based qHTS assay (AID 1963589). Further: nearly all actives have a fitted effect of over 35% in size. The procedure, abridged:
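Measures agonist-induced intracellular calcium rise. Stable human CHRM1 CHO line, 1 h dye load at 37 C, compounds from DMSO, kinetic fluorescence read.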

Experiment [16] in a line: cAMP Responsive Elements (CRE) small molecule agonists, cell-based qHTS assay (AID 1963590). The method, boiled down:
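A CRE-responsive beta-lactamase reporter in HEK 293T cells was used. Treatment ran 3 h at 37 C; detection used LiveBLAzer B/G FRET substrate for 2 h at room temperature.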

Experiment [17] in a line: cAMP Responsive Elements (CRE) small molecule antagonists, cell-based qHTS assay (AID 1963591; active means well fitted inhibition curve with a large enough effect in the signal ratio in the repeat runs, not every such curve was filed as active; the % refers to the signal ratio). The procedure, abridged: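 HEK293T cells carrying a CRE-driven beta-lactamase reporter receive compound and NKH477 (0.25 uM final) for 3 h. Fluorescence from LiveBLAzer B/G FRET substrate is read after 2 h at room temperature.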
The target of experiment [18] is Beta-2 adrenergic receptor (Homo sapiens) (UniProt P07550). In words: Adrenergic beta2 receptor (ADRB2) small molecule antagonists, cell-based qHTS assay (AID 1963592). Further: series mostly up to about 92 µM; nearly all actives have a fitted effect of over 50% in size. The method, boiled down: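 Cells (CHO, stable ADRB2 overexpression) incubated 18-20hr at 37C; compounds added from DMSO; agonist mix (1nM isoproterenol, 100uM IBMX, 25uM Ro-20-1724) added; 0.5hr RT; d2-cAMP and anti-cAMP-cryptate added; 1hr RT; 665/615 nm read.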

For experiment [19] the target is unchanged. In words: Adrenergic beta2 receptor (ADRB2) small molecule agonists, cell-based qHTS assay (AID 1963593).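 Further: CHO cells stably overexpressing human ADRB2.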 The method, boiled down:
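CHO cells stably over-expressing ADRB2 were plated overnight at 37C, then dosed with compounds plus a stimulation mix containing 100uM IBMX and 25uM Ro-20-1724 for 0.5hr at room temperature. cAMP was measured by HTRF competition, 1hr.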

In experiment [20] the target is D(2) dopamine receptor (Homo sapiens) (UniProt P14416). The experiment is described as follows: Dopamine D2 receptor (DRD2) small molecule agonists, cell-based qHTS assay (AID 1963594). Further: nearly all actives have a fitted effect of over 35% in size. The method, boiled down:
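cAMP accumulation in DRD2-HEK293 cells measured by HTRF after 1 h detection; compounds added 10 min before NKH477 (200nM […]) forskolin-analogue stimulation, 30 min at room temperature, with Ro20-1724 present at 0.1 mM final.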

A number with no mark means an inactive call. Records with an inconclusive call do not appear. The source holds several records for some structures; these can differ, active in one and inactive in another. Active and inactive are the calls of the source. Unless noted, the call rests on the fitted dose curve.
On the % scale 0 is the no-effect control and ±100 the full control effect.

Gonadotropin-releasing hormone receptor (Homo sapiens), sequence (P30968 whole entry, looked up): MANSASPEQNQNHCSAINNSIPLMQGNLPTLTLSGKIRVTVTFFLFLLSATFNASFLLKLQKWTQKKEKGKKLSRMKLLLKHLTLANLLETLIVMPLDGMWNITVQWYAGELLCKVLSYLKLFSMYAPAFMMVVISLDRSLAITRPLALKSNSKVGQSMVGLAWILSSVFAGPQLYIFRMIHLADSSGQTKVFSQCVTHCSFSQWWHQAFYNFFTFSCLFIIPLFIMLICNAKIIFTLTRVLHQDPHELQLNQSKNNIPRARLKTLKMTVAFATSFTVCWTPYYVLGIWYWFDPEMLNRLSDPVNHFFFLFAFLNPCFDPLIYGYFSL
Beta-2 adrenergic receptor (Homo sapiens), sequence (P07550 whole entry, looked up): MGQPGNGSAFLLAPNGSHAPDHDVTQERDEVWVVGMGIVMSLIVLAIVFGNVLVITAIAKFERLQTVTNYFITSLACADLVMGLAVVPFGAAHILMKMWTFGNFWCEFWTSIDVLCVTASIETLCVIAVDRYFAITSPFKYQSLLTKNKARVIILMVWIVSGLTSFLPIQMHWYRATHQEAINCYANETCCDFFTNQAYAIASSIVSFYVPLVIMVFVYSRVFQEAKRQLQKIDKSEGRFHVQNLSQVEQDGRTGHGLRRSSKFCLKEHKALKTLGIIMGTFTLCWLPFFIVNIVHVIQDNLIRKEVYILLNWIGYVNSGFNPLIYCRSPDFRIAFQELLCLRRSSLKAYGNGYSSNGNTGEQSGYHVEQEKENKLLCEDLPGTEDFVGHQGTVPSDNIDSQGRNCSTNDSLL
5-hydroxytryptamine receptor 2A (Homo sapiens), sequence (P28223 whole entry, looked up): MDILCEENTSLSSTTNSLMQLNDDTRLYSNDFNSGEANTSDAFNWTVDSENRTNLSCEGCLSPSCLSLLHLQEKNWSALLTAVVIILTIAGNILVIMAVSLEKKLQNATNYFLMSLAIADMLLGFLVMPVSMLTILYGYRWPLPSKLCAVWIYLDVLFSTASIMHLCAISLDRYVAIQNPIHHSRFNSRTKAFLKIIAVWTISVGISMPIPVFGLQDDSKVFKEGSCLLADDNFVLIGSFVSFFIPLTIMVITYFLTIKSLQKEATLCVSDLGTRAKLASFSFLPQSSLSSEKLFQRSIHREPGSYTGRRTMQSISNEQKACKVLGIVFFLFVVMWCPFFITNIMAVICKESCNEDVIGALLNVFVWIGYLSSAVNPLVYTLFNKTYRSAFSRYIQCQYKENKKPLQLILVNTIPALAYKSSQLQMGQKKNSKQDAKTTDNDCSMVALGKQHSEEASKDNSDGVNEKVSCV
KiSS-1 receptor (Homo sapiens), sequence (Q969F8 whole entry, looked up): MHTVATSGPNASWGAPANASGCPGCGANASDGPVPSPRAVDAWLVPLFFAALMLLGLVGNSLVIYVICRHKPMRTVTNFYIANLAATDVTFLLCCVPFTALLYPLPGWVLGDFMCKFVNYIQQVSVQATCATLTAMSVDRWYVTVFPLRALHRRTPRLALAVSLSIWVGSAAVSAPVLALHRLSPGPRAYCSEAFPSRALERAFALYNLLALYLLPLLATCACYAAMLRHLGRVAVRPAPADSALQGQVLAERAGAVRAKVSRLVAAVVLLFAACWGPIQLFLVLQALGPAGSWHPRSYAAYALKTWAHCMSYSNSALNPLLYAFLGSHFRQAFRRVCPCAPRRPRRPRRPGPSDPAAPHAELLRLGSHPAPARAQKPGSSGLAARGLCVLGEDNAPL
Muscarinic acetylcholine receptor M1 (Homo sapiens), sequence (P11229 whole entry, looked up): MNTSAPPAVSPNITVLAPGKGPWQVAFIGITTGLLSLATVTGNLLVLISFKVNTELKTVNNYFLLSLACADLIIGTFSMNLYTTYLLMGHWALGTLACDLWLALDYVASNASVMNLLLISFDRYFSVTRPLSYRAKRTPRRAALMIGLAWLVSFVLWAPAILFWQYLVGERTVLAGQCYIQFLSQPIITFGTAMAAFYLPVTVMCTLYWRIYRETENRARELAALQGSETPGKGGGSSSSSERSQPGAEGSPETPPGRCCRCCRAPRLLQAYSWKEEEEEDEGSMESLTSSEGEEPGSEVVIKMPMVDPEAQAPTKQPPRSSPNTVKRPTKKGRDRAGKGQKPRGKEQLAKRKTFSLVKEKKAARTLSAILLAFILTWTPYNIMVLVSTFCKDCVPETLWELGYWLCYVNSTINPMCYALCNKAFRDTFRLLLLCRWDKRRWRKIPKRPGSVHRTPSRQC
D(2) dopamine receptor (Homo sapiens), sequence (P14416 whole entry, looked up): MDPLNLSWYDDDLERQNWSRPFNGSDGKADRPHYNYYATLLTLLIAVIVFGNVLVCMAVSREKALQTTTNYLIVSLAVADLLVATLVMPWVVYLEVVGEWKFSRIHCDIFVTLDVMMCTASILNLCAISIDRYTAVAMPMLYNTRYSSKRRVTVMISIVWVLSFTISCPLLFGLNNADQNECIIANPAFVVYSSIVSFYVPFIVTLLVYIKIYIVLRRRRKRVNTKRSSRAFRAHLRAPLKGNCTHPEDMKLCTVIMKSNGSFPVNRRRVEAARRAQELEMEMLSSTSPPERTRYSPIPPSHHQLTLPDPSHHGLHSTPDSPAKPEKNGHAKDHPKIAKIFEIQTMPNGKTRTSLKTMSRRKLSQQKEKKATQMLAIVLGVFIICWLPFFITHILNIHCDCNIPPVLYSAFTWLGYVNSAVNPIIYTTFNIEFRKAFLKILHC

Regarding `CCC(C)(C)C1CCC(OC)CC1` (configuration not stated), the Potency result in [1], in experiment [2], in experiment [3], in experiment [4], in [5] and in [6] was “inactive” throughout. Moreover, the Potency entry in [7], in experiment [8], in experiment [9], in experiment [10], in [11] and in experiment [12] was “inactive” in each case. For the same compound, the Potency entry in experiment [13], in [14], in experiment [15], in experiment [16], in experiment [17] and in experiment [18] was “inactive” in each case. Besides, the Potency entry in experiment [19] and in experiment [20] was “inactive” each time.
As to `COc1ccc2cc3[n+](cc2c1OC)CCc1cc2c(cc1-3)OCO2`, the Potency in [1] is 4.22 µM (active). Further, the Potency entry in experiment [2], in experiment [3], in [4], in experiment [5], in experiment [6] and in experiment [7] was “inactive” each time. For the same compound, the Potency entry in experiment [8], in [9] and in experiment [10] was “inactive” each time.
For the compound `NNc1nncc2ccccc12`, the Potency in [1] is 30.6 µM (active); in [8] it was 32.4 µM (active). Besides, the activity change, negative = cytotoxicity in experiment [1] is -11.5% [at 19 µM]; in experiment [8], -0.157% [at 13.5 µM]. The Potency entry in experiment [3], in experiment [4], in experiment [5], in [6], in experiment [7] and in experiment [10] was “inactive” in each case. Also, the Potency result in [17], in [18] and in experiment [20] was “inactive” throughout. Also, the activation in experiment [16] was 0.777% [at 19 µM].
As to `C1C[C@@H]2[C@H]3CC[C@H](C3)[C@@H]2C1`, the Potency entry in experiment [1], in experiment [2], in experiment [3], in [4], in experiment [5] and in experiment [6] was “inactive” throughout. Further, the Potency result in [7], in [8], in experiment [9], in experiment [10], in experiment [11] and in [12] was “inactive” throughout. Also, the Potency entry in experiment [13], in [14], in [15], in experiment [16], in experiment [17] and in [18] was “inactive” in each case. Moreover, the Potency entry in [19] and in experiment [20] was “inactive” in each case.
On to `Clc1ccccc1-c1nc(-c2ccncc2)no1`, for which the Potency result in experiment [1], in [3], in experiment [4], in [5], in [6] and in [7] was “inactive” each time. In addition, the Potency entry in [8], in experiment [9], in experiment [10], in experiment [11], in experiment [12] and in experiment [13] was “inactive” each time. Also, the Potency result in experiment [14], in experiment [15], in experiment [16], in experiment [17], in experiment [18] and in [19] was “inactive” each time. Besides, the Potency entry in experiment [20] is “inactive”. Also, the Potency in [2] is 2.11 µM (active).
Regarding `O=C(c1ccccc1)C1(O)CCCCC1`, the Potency entry in experiment [1], in experiment [2], in [3], in experiment [4], in experiment [5] and in experiment [6] was “inactive” throughout. For the same compound, the Potency entry in experiment [7], in experiment [8], in experiment [9], in [10], in [11] and in experiment [12] was “inactive” in each case. In addition, the Potency result in [13], in experiment [14], in [15], in [16], in [17] and in experiment [18] was “inactive” each time. Also, the Potency entry in experiment [19] and in experiment [20] was “inactive” throughout.
In the case of `OC1(c2ccc(Cl)cc2)CCNCC1`, the Potency result in [1], in [2], in [3], in experiment [4], in experiment [5] and in experiment [6] was “inactive” throughout. Also, the Potency result in experiment [7], in experiment [8], in experiment [9], in [10], in experiment [11] and in [12] was “inactive” throughout. Also, the Potency result in [13], in [14], in experiment [15], in experiment [16], in [17] and in experiment [18] was “inactive” each time.
Consider `CCCCCCCOC(C)=O`, for which the Potency result in [1], in experiment [2], in experiment [3], in [4], in [5] and in [6] was “inactive” in each case. Further, the Potency result in experiment [7], in [8], in experiment [9], in experiment [10], in experiment [11] and in experiment [12] was “inactive” each time. For the same compound, the Potency entry in experiment [13], in experiment [14], in experiment [15], in [16], in experiment [17] and in experiment [18] was “inactive” each time. For the same compound, the Potency result in experiment [19] and in experiment [20] was “inactive” each time.
